From PubChem BioAssay
Where “and” joins values, the source holds several entries; their conditions need not be identical. Equal entries are not always repeated. Results filed as inconclusive are left out. For some of these results: Entries with a potency or affinity are not part of this list. Calls of active or inactive are those of the source.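 How the source made its calls, unless noted: active means compounds killing one labelled cell type while sparing the other, by normalised counts and ratio limits, not self-fluorescent; inactive means the rest.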

Assays:
[1] = EMT-state selective cytotoxicity in co-culture – imaging, PC-3E GFP, TEM4-18 mCherry, primary screen (AID 1345086); details: PC-3E GFP / TEM4-18 mCherry co-culture, imaging cell counts, at 1 µM; for red/green cell ratio (normalised): actives lie on both sides, counts scaled to control wells, 1 = unselective;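 on all read-outs here: cells exposed to compound for 72 h before imaging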;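 on red/green cell ratio (normalised): normalised mesenchymal count divided by normalised epithelial count so high means epithelial killing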
[2] = tested on: Aerobactin synthetase IucA (Klebsiella pneumoniae); test: inhibition of K. pneumoniae IucA enzyme – biochemical, Tocris library, absorbance (AID 1345561; call rule not given here;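 further: 100% = enzyme without compound and 0% = no enzyme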); details: purified IucA enzyme assay, absorbance (OD) read-out; stronger effect = lower value;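 tested at 8 µM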
[3] = viability loss with induced miR-34 in A549 – imaging, A549 dox-inducible miR-34, nuclei and caspase counts, primary screen (AID 1347080;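 active means compounds whose cell count with miR-34 switched on is under 0.7 times the count with it off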); details: A549 miR-34 inducible, Hoechst nuclei count, 48 h
[4] = target: Mitogen-activated protein kinase 7 (Homo sapiens) (UniProt Q13164); test: Gal4-ERK5 driven luciferase induction – cell-based, HTS, primary screen (AID 1508626;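 active means luciferase signal above three times the same-plate solvent-only control wells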;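 further: luciferase driven by Gal4-ERK5 fusion binding five Gal4 sites before minimal TATA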); details: HeLa Gal4-ERK5 transactivation, 18 h, at 5 µM, stronger effect = higher value
Sequence of Mitogen-activated protein kinase 7 (Homo sapiens) (Q13164 whole entry, looked up, the tested form may be a part): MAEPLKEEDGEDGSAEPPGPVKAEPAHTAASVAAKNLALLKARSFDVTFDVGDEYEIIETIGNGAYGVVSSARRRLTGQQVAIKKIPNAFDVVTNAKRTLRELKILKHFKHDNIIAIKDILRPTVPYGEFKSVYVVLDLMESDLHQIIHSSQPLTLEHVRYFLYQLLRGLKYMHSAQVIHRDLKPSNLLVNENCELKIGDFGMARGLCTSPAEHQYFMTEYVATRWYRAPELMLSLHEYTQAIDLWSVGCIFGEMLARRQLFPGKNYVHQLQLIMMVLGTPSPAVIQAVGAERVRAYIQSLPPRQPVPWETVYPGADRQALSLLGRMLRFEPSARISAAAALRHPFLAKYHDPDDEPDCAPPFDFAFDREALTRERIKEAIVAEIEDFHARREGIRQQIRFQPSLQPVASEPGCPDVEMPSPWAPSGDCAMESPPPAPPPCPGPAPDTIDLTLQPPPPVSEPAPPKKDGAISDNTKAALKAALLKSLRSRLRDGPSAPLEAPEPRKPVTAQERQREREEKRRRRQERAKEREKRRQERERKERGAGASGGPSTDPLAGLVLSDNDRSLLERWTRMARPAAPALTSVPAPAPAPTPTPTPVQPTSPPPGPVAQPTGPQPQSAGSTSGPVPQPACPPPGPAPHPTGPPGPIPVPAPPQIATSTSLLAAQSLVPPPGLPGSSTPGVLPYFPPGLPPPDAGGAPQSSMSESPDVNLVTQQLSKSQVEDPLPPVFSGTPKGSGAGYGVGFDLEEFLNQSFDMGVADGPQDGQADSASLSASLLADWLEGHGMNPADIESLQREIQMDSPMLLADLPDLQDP

[5] = galactose survival enhancers in mitochondrial complex I cybrids – cell-based, galactose medium, ATP luminescence, primary screen (AID 1645843;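 active means z-score of at least 1.8 in each of two replicates, scored against plate mean and spread of sample wells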;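 further: positive z means more ATP and so rescue of galactose-driven cybrid death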); details: complex I mutant cybrid cells, 72 h, stronger effect = higher value
[6] = blockers of polyQ-driven CASP3 activation – cell-based (AID 1583); details: polyglutamine-induced caspase-3 activation, cell assay; stronger effect = higher value;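 tested at 10 µM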
[7] = yeast 75Q aggregation reduction – 75Q-TubU reporter (AID 1593); details: Yeast 75Q polyglutamine aggregation reporter
[8] = restoration of touch response, mutant HTT neurons – whole organism, C. elegans mechanosensory neurons, N-terminal huntingtin (AID 1599); details: C. elegans polyQ-huntingtin mechanosensory neurons, stronger effect = higher value
[9] = blockers of cytochrome c efflux from mitochondria – biochemical, purified mitochondria (AID 1603); details: stronger effect = lower value;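 further: mouse liver mitochondria challenged with calcium chloride; signal normalized to the plate average as 100%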
[10] = polyglutamine aggregate formation blockers (AID 1604); details: polyglutamine-induced protein aggregation inhibition assay; stronger effect = higher value; tested at 2.5 µM
[11] = rescue of PC12 cells from polyQ htt toxicity – LDH release (AID 1610); details: PC12 mutant huntingtin toxicity, final LDH at 4 uM, stronger effect = lower value
[12] = glutamate transport activators, MN-1 cells, MN-1 cell line (AID 1612); details: MN-1 motor neuron cells, stronger effect = higher value;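 further: tested at 1 µM final; 0% = mean of DMSO vehicle wells on each plate; positive means more glutamate uptake than control and negative means less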
[13] = GFP-Q80 aggregate reduction, neuronal-like cells, cell-based, NGF-treated PC12, GFPQ80 (AID 1614); details: PC12 NGF-treated GFP-polyQ80 inclusion reduction;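 further: lower means fewer inclusions and 0 means no inclusions at all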
[14] = 75Q-TubH aggregate inhibition, S. cerevisiae, yeast (AID 1616); details: S. cerevisiae 75Q-TubH polyglutamine aggregation suppression; stronger effect = higher value
[15] = compounds altering circadian rhythm period length – cell-based, LOPAC library, luminescence reporter (AID 2774; call rule not given here;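 further: values are relative to mean of DMSO wells on each plate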); details: circadian reporter cells, at 7 µM, actives lie on both sides
[16] = tested on: Hepatitis C virus NS3 helicase; test: blockers of NS3h binding to ssDNA – biochemical, fluorescence polarization, LOPAC1280 library, primary screen (AID 687035; in the data active means inhibition above about 37%); details: Purified HCV NS3 helicase, Cy5-dT15 ssDNA binding fluorescence polarization; stronger effect = higher value; concentration not given here
[17] = compounds altering Cy5-DNA-NS3h complex signal – biochemical, LOPAC1280, artefact control for HCV NS3 helicase inhibitor project (AID 687037; call rule not given here); details: Cy5-DNA-NS3h complex fluorescence interference counterscreen
[18] = viability loss in pontine glioma line – cell-based, SU-DIPG-XVII, MIPE5.0, CellTiter-Glo, qHTS, dose response (AID 1347060; cut-off not given, nearly all actives have AC50 up to about 26 µM); details: CellTiter-Glo ATP luminescence
[19] = viability loss in pontine glioma line – cell-based, JHH-DIPG-1, MIPE4.0, CellTiter-Glo, qHTS, dose response (AID 1347062; cut-off not given, nearly all actives have AC50 up to about 27 µM); details: JHH-DIPG-1 viability, CellTiter-Glo ATP luminescence
[20] = viability loss in pontine glioma line – cell-based, SU-DIPG-IV, MIPE4.0, CellTiter-Glo, qHTS, dose response (AID 1347063; cut-off not given, nearly all actives have AC50 up to about 30 µM;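 further: compound exposure lasted 48 hours before the viability readout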); details: CellTiter-Glo ATP luminescence
[21] = viability loss in pontine glioma line – cell-based, SU-DIPG-XXV, MIPE5.0, CellTiter-Glo, qHTS, dose response (AID 1347065; cut-off not given, nearly all actives have AC50 up to about 26 µM;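 further: cells exposed to compound for 48 hours before ATP readout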); details: CellTiter-Glo ATP luminescence
[22] = growth inhibition of DIPG cells – cell-based, MIPE4.0 library, CellTiter-Glo luminescence, qHTS (AID 1347066; cut-off not given, nearly all actives have AC50 up to about 30 µM;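 further: cells exposed to compound for 48 hours before readout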); details: SU-DIPG-VI viability, CellTiter-Glo ATP luminescence
[23] = JHH-DIPG-1 glioma cell viability, MIPE5.0 library, CellTiter-Glo luminescence, qHTS (AID 1347067; cut-off not given, nearly all actives have AC50 up to about 26 µM;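 further: cells exposed to compound for 48 hours before readout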); details: JHH-DIPG-1 glioma viability, CellTiter-Glo ATP luminescence
[24] = growth inhibition of DIPG cells – cell-based, MIPE5.0 library, qHTS (AID 1347068; cut-off not given, nearly all actives have IC50 up to about 30 µM;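 further: cells exposed to compound for 48 hours before viability readout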); details: SU-DIPG-XXV viability
[25] = blockers of cellular phospholipid synthesis – cell-based, LOPAC library, screen 4, primary screen (AID 1347384; call rule not given here); details: animal cells, phospholipid biosynthesis inhibition screen; at 10 µM
[26] = measured here: epithelial PC-3E GFP cell survival
[27] = measured here: mesenchymal TEM4-18 mCherry cell survival
[28] = stronger effect = lower value, cell number ratio, induced over uninduced
[29] = measured here: relative caspase fold change +Dox/-Dox
[30] = measured here: total cells with miR-34 induction, stronger effect = lower value
[31] = measured here: total cells without miR-34 induction

NCC1O[C@@H](OC2C(N)C[C@@H](N)C(OC3OC(CO)[C@@H](O)C(N)[C@H]3O)[C@H]2O)C(O)CC1O (stereo partly drawn)
red/green cell ratio (normalised) [1]: 1.05 (inactive) | normalised cell number [1, 26]: 1.04 | normalised cell number [1, 27]: 1.09

COC(=O)C1O[C@H](OC)[C@@H](OCc2ccccc2)[C@@H](OCc2ccccc2)C1O (stereo partly drawn)
red/green cell ratio (normalised) [1]: 1 (inactive) | normalised cell number [1, 26]: 1.14 | normalised cell number [1, 27]: 1.15

CC(=O)O[C@H]1CCC2(C)C3=C(CCC2C1(C)C)[C@@]1(C)CC[C@@H](C(C)CCC=C(C)C)[C@]1(C)CC3 (stereo partly drawn)
red/green cell ratio (normalised) [1]: 1.21 (inactive) | normalised cell number [1, 26]: 0.67 | normalised cell number [1, 27]: 0.81

C[C@@H]1C(=O)NC(Cc2ccccc2)C(=O)N2CCCC[C@H]2C(=O)O[C@H]([C@@H](C)CCCC[C@@H](C)O)C[C@H]1O (stereo partly drawn)
red/green cell ratio (normalised) [1]: 0.9 (inactive) | normalised cell number [1, 26]: 1.03 | normalised cell number [1, 27]: 0.93

COc1cc(CC(=O)O)c(C(C)=O)c(O)c1OC
red/green cell ratio (normalised) [1]: 0.89 (inactive) | normalised cell number [1, 26]: 1.18 | normalised cell number [1, 27]: 1.06

C=C[C@@](C)(O)CCC1C(=C)C[C@H](OC(C)=O)C2C(C)(C)CCCC12C (stereo partly drawn)
red/green cell ratio (normalised) [1]: 1.05 (inactive) | normalised cell number [1, 26]: 1.03 | normalised cell number [1, 27]: 1.08

CC(CC(=O)N1CCOC1=O)N1C(=S)OC[C@@H]1Cc1ccccc1 (stereo partly drawn)
red/green cell ratio (normalised) [1]: 1.09 (inactive) | normalised cell number [1, 26]: 0.88 | normalised cell number [1, 27]: 0.95

C[C@@H]1OC(O[C@H]2[C@H](O)[C@@H](O)[C@H](OC[C@H]3O[C@@H](OC(=O)[C@]45CCC(C)(C)CC4C4=CCC6[C@@]7(C)CC[C@H](OC8OC[C@H](O)[C@H](O)[C@H]8OC8O[C@@H](C)[C@H](O)[C@@H](O)[C@H]8O)[C@@](C)(CO)C7CC[C@@]6(C)[C@]4(C)CC5)[C@H](O)[C@@H](O)[C@@H]3O)O[C@@H]2CO)[C@H](O)[C@H](O)[C@H]1O (stereo partly drawn)
red/green cell ratio (normalised) [1]: 0.98 (inactive) | normalised cell number [1, 26]: 0.96 | normalised cell number [1, 27]: 0.93

C[C@]12CCC3c4ccc(O)cc4C[C@@H](CCCCCCCCCS(=O)CCCC(F)(F)C(F)(F)F)C3C1CC[C@@H]2O (stereo partly drawn)
red/green cell ratio (normalised) [1]: 1.23 (inactive) | normalised cell number [1, 26]: 0.99 | normalised cell number [1, 27]: 1.21

C[C@@H]1CC[C@@]2(OC1)O[C@H]1CC3C4CC[C@H]5C[C@@H](O)CC[C@]5(C)C4CC[C@]3(C)[C@H]1[C@@H]2C (stereo partly drawn)
red/green cell ratio (normalised) [1]: 0.88 (inactive) | normalised cell number [1, 26]: 1.17 | normalised cell number [1, 27]: 1.03

NCCOB(c1ccccc1)c1ccccc1
red/green cell ratio (normalised) [1]: 1.1 (inactive) | normalised cell number [1, 26]: 0.8 | normalised cell number [1, 27]: 0.89 | remaining activity [2]: 110% (inactive) | fold change [3, 28]: 0.925 (inactive) | fold change [3, 29]: 0.886 | cell count [3, 30]: 8820 | cell count [3, 31]: 9540 | luciferase signal [4]: 120 AU (inactive) | z-score [5]: 1.9 (inactive)

C[C@H](CCC(=O)NCC(=O)O)[C@H]1CCC2C3C(C[C@H](O)[C@@]21C)[C@@]1(C)CC[C@@H](O)CC1C[C@H]3O (stereo partly drawn)
red/green cell ratio (normalised) [1]: 1.13 (inactive) | normalised cell number [1, 26]: 0.89 | normalised cell number [1, 27]: 1.01

NCCCCNCCCN
inhibition [6]: 7.23% | score [7]: 1 | rescue above control [8]: -7.17 | cytochrome c release ratio [9]: 1.12 | inhibition of aggregation [10]: 57.8% | normalised LDH release [11]: 0.936 | glutamate uptake change [12]: -3.1% | inclusion score [13]: 2 | aggregation suppression score [14]: 0.846 | period change [15]: 0.115 h (inactive) | inhibition [16]: -2% (inactive) | fluorescence ratio (interference) [17]: 1 (inactive) | red/green cell ratio (normalised) [1]: 0.89 (inactive) | normalised cell number [1, 26]: 0.98 | normalised cell number [1, 27]: 0.87 | remaining activity [2]: 101% (inactive) | outcome [18]: inactive | outcome [19]: inactive | outcome [20]: inactive | outcome [21]: inactive | outcome [22]: inactive | outcome [23]: inactive | IC50 [24]: 1.18 nM (active) | fold change [3, 28]: 0.943 (inactive) and 0.936 (inactive) | fold change [3, 29]: 1.92 and 0.604 | cell count [3, 30]: 9580 and 9960 | cell count [3, 31]: 10200 and 10600 | outcome [25]: inactive | luciferase signal [4]: 48 AU (inactive) | z-score [5]: -0.635 (inactive) and -0.08 (inactive)
